In PubChem BioAssay one finds composite z-score and z-score data, which are given here for five compounds.

The nature of assay [1]: anti-His antibody binders, primary screen, artefact control for SMM control protein annotation, biochemical, small-molecule microarray, 635 nm fluorescence (AID 1128).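 Also: score merges feature fluorescence with signal-to-noise for each printed compound spot.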 The note with it: anti-His Alexa647 antibody binding, higher = more signal.
Assay [2] deals with Human papillomavirus type 1a E7 protein (residues 1-88). In words: HPV1a E7 small-molecule binders, primary screen, biochemical, small-molecule microarray, residues 1-88, 635 nm (AID 1129). The note with it: small-molecule microarray binding, fluorescence 635 nm; higher = more signal.
Assay [3] concerns the target Focal adhesion kinase 1 (Homo sapiens) (UniProt Q05397). In words: small-molecule microarray binders of FAK, primary screen, biochemical, 635/667 nm fluorescence, BSA, DTT (AID 1130).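 Also: composite of spot emission at 667 nm and signal to noise over triplicate slides.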 The conditions noted are these: PTK2 binding, 635 nm fluorescence, higher = more signal.
Assay [4] has as its system Fibrinogen (Alexa647-labelled). In words: fibrinogen binders on compound microarrays, profiling panel, artefact control for SMM control-protein annotation, biochemical, small-molecule microarray, 635/667 nm fluorescence (AID 1131).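 Also: z-score merges 667 nm fluorescence with per-spot signal-to-noise over triplicate slides.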 The note with it: fibrinogen-A647 binding fluorescence, higher = more signal.
For assay [5], the target named is Follistatin (Homo sapiens) (UniProt P19883). In words: follistatin binders on small-molecule microarrays, primary screen, biochemical, small-molecule microarray, 635/667 nm fluorescence (AID 1132). The note with it: FST binding, 635 nm fluorescence, higher = more signal.
Assay [6] concerns the target Fibroblast growth factor 2 (Homo sapiens) (UniProt P09038). As to the kind of experiment: FGF2 binders on small-molecule microarrays, primary screen, biochemical, small-molecule microarray, 635/667 nm fluorescence (AID 1133). The conditions noted are these: small-molecule microarray binding, FGF2, fluorescence 635/667; higher = more signal.
The nature of assay [7]: mitochondrial membrane potential change in A549 cells, profiling panel, cell-based, JC-1 fluorescence, basal, 24 h, 100 nL (AID 1138).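 Also: A549 lung adenocarcinoma cells under basal conditions with no added stimulus; test concentration not given here.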 The note with it: higher = more signal.
The test system of the next assay is Lefty1. As to the kind of experiment: Lefty1 binders on small-molecule microarrays, primary screen, biochemical, small-molecule microarray, 635/667 nm fluorescence (AID 1139). The note with it: small-molecule microarray binding, fluorescence 635/667; higher = more signal.
For assay [8], the system named is wheat germ agglutinin (Triticum aestivum), Alexa647-labelled. In words: wheat germ agglutinin binders on compound microarrays, profiling panel, artefact control for SMM control-protein annotation, biochemical, small-molecule microarray, 635/667 nm fluorescence (AID 1140).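 Also: score merges 667 nm feature emission with signal to noise over triplicate slides.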 The conditions noted are these: WGA-A647 binding, 635 nm fluorescence, higher = more signal.
Assay [9] has as its target Luciferin 4-monooxygenase (Photinus pyralis) (UniProt P08659). As to the kind of experiment: firefly luciferase enzyme inhibitors, primary screen, biochemical, luminescence, purified enzyme, 2006 set (AID 1141).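 Also: cell-free assay with purified firefly luciferase at 100 ng per well in PBS; test concentration not given here.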 The conditions noted are these: SteadyGlo luminescence, 30 min, higher = more signal, called active from +8 up or from −8 down.
The subject of assay [10] is Wnt5a (protein binding on small-molecule microarray). In words: Wnt5a binders on small-molecule microarray, primary screen, biophysical, 635/667 nm fluorescence (AID 1142).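 Also: fluorescence read at 667 nm with signal to noise per printed feature.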 The note with it: 635 nm fluorescence, higher = more signal.
Assay [11] can be described thus: cell viability in Huh7 cells, primary screen, cytotoxicity control for HCV replication inhibitor project, CellTiter-Glo luminescence, basal, 48 h (AID 1143).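 Also: Huh7 hepatoma cells carrying a hepatitis C replication reporter with no stimulus; test concentration not given here.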 The conditions noted are these: Huh7 HCV replicon, higher = more signal, called active from +8 up or from −8 down. Background: In ATP-based viability assays light output follows the ATP content of the culture.

Assay [12] in a line: P. aeruginosa biofilm formation inhibitors, primary screen, PAO1 strain, BacTiter-Glo luminescence, LB-PBS (AID 1144). The note with it: 12 h, higher = more signal.
Assay [13] is described as follows: CREB reporter modulators without forskolin, primary screen, cell-based, PC12, CRE-LacZ reporter, unstimulated (AID 1145). The conditions noted are these: no forskolin, luminescence, 4.5 h, higher = more signal, called active from +8 up or from −8 down.
A short description of assay [14]: CREB reporter modulators under forskolin, primary screen, cell-based, PC12, CRE-LacZ reporter, forskolin-stimulated (AID 1146).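 Also: PC12 cells with 6xCRE LacZ reporter stimulated by forskolin 10 µM; beta-galactosidase reporter signal reflecting CREB driven transcription.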 The conditions noted are these: luminescence, 4.5 h, higher = more signal, called active from +8 up or from −8 down.
Assay [15] has as its target Streptavidin (Streptomyces avidinii) (UniProt P22629). In words: streptavidin binders on small-molecule microarray, primary screen, artefact control for SMM compound annotation, biophysical, 635/667 nm fluorescence (AID 1147).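 Also: signal reflects streptavidin binding to arrayed compounds as a control protein.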 The conditions noted are these: streptavidin binding, higher = more signal.
A short description of assay [16]: small-molecule binders of probe aInhba, primary screen, biochemical, small-molecule microarray, 635/667 nm fluorescence (AID 1148).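 Also: score merges 667nm spot fluorescence with signal-to-noise for antibody binding to printed compounds.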 The note with it: higher = more signal.
Assay [17] has as its target Torsin-1A (Homo sapiens) (UniProt O14656). As to the kind of experiment: torsin A binders from cell lysate, primary screen, small-molecule microarray, wild-type, 635/667 nm (AID 1149). The conditions noted are these: COS7 hTOR1A-WT lysate, 635 nm fluorescence, higher = more signal.
Assay [18] shares this target. In words: small-molecule binders of mutant TOR1A in lysate, primary screen, cell lysate, small-molecule microarray, COS7 lysate, 635/667 nm fluorescence (AID 1150).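 Also: score pools 667 nm emission and signal to noise measuring lysate protein binding.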 The note with it: COS7 hTOR1A mutant lysate, 635 nm fluorescence, higher = more signal.
Assay [19] concerns Sonic hedgehog protein (Shh). As to the kind of experiment: small-molecule binders of Shh protein, primary screen, biochemical, small-molecule microarray, 635/667 nm fluorescence (AID 1151).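 Also: Shh protein binding to compounds spotted on small-molecule microarray slides; score combines spot fluorescence intensity with signal-to-noise across triplicate slides.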 The conditions noted are these: small-molecule microarray binding, 635 nm fluorescence; higher = more signal.

Activity calls are given as the source filed them. Unless noted, no rule for the calls is given here.

Focal adhesion kinase 1 (Homo sapiens), sequence (Q05397 whole entry, looked up): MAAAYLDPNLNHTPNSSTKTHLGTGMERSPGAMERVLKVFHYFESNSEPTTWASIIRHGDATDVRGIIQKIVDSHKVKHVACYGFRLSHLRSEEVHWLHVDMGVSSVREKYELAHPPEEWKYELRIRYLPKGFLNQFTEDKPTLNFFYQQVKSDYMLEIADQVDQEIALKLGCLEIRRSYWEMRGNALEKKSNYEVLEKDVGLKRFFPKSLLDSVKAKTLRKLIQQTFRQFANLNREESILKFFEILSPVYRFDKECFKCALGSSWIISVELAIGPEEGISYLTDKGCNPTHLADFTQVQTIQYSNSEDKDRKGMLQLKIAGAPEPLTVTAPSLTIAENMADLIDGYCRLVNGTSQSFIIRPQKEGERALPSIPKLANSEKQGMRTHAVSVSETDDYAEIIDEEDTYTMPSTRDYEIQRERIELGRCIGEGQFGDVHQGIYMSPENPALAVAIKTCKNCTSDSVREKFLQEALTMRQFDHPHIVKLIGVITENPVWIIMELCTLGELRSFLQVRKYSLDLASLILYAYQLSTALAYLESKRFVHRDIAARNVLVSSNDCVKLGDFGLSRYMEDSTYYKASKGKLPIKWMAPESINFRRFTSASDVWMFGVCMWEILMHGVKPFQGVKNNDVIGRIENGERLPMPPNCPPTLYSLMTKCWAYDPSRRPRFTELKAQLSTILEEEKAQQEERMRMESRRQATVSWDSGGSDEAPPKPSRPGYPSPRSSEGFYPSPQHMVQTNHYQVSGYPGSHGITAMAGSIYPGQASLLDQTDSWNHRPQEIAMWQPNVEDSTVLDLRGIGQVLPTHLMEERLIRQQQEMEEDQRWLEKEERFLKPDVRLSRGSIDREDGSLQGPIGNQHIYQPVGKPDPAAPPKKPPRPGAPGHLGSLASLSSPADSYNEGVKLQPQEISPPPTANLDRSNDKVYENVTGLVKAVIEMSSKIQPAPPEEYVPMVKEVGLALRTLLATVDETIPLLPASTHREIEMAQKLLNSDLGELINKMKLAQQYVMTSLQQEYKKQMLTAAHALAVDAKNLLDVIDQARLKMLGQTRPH
Luciferin 4-monooxygenase (Photinus pyralis), sequence (P08659 whole entry, looked up): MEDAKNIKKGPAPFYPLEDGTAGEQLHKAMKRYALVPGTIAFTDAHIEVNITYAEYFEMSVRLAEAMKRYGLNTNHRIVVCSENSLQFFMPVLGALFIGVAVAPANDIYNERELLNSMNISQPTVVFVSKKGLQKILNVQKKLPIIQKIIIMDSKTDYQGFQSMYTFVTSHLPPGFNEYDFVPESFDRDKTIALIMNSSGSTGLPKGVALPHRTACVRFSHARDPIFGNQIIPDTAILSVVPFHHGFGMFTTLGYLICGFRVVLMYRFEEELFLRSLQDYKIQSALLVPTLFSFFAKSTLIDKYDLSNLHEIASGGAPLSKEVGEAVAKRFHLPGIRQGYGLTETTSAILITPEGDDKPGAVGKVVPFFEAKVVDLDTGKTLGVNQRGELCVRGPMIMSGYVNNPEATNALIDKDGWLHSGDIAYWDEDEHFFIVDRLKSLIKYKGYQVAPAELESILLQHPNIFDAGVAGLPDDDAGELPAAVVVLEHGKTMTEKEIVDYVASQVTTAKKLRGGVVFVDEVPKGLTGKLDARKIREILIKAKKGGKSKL
Follistatin (Homo sapiens), sequence (P19883 whole entry, looked up): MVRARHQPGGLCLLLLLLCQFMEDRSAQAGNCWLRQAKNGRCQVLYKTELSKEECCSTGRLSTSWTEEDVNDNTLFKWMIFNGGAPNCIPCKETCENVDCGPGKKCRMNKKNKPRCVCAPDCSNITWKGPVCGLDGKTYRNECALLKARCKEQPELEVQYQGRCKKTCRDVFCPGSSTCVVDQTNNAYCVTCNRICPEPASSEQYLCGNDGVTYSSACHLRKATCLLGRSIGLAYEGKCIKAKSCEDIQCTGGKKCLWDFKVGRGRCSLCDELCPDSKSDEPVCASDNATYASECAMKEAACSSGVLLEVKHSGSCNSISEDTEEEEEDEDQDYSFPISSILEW
Fibroblast growth factor 2 (Homo sapiens), sequence (P09038 whole entry, looked up): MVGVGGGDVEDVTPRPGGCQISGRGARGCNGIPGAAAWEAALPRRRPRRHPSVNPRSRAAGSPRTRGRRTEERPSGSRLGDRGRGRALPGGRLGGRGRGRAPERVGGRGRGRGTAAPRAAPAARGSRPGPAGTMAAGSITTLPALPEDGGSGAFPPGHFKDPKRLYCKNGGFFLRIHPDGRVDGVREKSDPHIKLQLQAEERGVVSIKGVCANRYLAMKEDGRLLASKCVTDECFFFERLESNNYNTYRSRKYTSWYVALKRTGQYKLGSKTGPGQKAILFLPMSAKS
Torsin-1A (Homo sapiens), sequence (O14656 whole entry, looked up): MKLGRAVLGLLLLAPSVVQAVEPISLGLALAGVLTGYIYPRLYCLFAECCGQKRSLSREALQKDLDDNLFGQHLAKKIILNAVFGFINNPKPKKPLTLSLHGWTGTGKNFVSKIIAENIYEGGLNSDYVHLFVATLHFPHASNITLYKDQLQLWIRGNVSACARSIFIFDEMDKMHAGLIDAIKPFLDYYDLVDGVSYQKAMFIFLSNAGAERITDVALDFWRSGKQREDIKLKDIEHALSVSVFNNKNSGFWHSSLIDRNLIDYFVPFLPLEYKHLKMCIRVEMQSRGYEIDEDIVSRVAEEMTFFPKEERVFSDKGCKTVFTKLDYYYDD
Streptavidin (Streptomyces avidinii), sequence (P22629 whole entry, looked up): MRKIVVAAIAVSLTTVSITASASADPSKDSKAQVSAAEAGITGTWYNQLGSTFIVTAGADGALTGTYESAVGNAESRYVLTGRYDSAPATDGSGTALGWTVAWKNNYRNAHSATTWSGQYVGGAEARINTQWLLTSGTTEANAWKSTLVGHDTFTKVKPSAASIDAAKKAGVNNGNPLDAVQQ

Take `CN1C(=O)C2C=CC(C(O)c3cccs3)N(Nc3ccccc3)C2C1=O` (stereo not given): the composite z-score in assay [1] is 0.803; in [2], 1.16; in assay [3], 0.251; in assay [4], 0.024; in assay [5], 0.492; in assay [6] it was -0.294. Besides, the composite z-score was found to be 0.249 in the assay with Lefty1; 0.508 in [8]; 0.455 in assay [10]; 0.389 in [15]; 0.406 in assay [16]; 0.757 with Torsin-1A (Homo sapiens) [17]. Moreover, the composite z-score with Torsin-1A (Homo sapiens) [18] came out at 0.738; in assay [19] it was 0.251. Also, the z-score in assay [7] is 0.0177; in assay [9], -0.0014 (inactive); in assay [11], 0.593 (inactive); in [12], -0.0101 (inactive); in [13] it was 0.426 (inactive); in assay [14], 0.711 (inactive).
In the case of `CCCC#C[Si](O[C@H](CC)c1cn([C@H](CO)Cc2ccccc2)nn1)(C(C)C)C(C)C`, the composite z-score stood at 0.236 in [1]; 0.842 in assay [2]; 0.249 in [3]; 0.892 in [4]; 0.963 in [5]; 0.344 in assay [6]. Further, the composite z-score in the assay on Lefty1 was 0.41; in assay [8] it was 0.0686; in [10], 0.998; in [15] it was 0.949; in assay [16], -0.128; in the assay with Torsin-1A (Homo sapiens) [17], 0.402. In addition, the composite z-score came out at 0.511 with Torsin-1A (Homo sapiens) [18] and 0.482 in [19]. Also, the z-score is 0.175 in assay [7]; -0.453 (inactive) in assay [9]; -0.727 (inactive) in assay [11]; -0.259 (inactive) in assay [12]; -0.388 (inactive) in assay [13]; -0.0711 (inactive) in [14].
In the case of `COc1ccc([C@H]2OC[C@@H]3CC4(CC=CC4)C(=O)N32)cc1`, the composite z-score in [1] was -0.648; in assay [2], 0.828; in assay [3] it was 0.282; in assay [4] it was -0.163; in [5] it was 1.4; in [6], 0.848. For the same compound, the composite z-score is 1.35 in the assay with Lefty1; -0.284 in [8]; 0.0071 in assay [10]; 0.193 in assay [15]; -0.159 in assay [16]; -0.477 with Torsin-1A (Homo sapiens) [17]. Moreover, the results for the composite z-score (in the assay with Torsin-1A (Homo sapiens) [18]; in assay [19]) were -0.436 and 1.92, respectively. Besides, the z-score in [7] is -0.661; in [9] it was -0.573 (inactive); in assay [11], 0.377 (inactive); in assay [12] it was 0.25 (inactive); in assay [13], 0.236 (inactive); in assay [14], 0.249 (inactive).
With `COCCOC(=O)N1C(=O)[C@@]2(c3ccccc31)[C@H](c1ccccc1OCCO)N1[C@H](c3ccccc3)[C@H](c3ccccc3)OC(=O)[C@H]1[C@@H]2C(=O)Nc1nc2ccccc2s1`, the composite z-score in [1] stood at 1.04; in assay [2], 1.19; in assay [3], 0.445; in [4] it was 0.994; in [5], 1.35; in [6], 1.03. The composite z-score was 1.34 with Lefty1; 1.18 in assay [8]; 0.212 in assay [10]; 1.14 in [15]; 0.113 in [16]; 0.421 with Torsin-1A (Homo sapiens) [17]. In addition, the figures for the composite z-score (with Torsin-1A (Homo sapiens) [18]; in [19]) were 1.25 and 1.81, respectively. Moreover, the z-score in assay [7] was -1.91; in [9] it was -2.37 (inactive); in [11], -3.78 (inactive); in assay [12], -0.868 (inactive); in assay [13] it was -0.0566 (inactive); in [14] it was 2.86 (inactive).
In the case of `COC(=O)[C@@]1(Cc2ccccc2)[C@H]2c3cc(C(=O)N(C)C)n(CCSCCO)c3C[C@H]2CN1C(=O)c1ccccc1`, the composite z-score in [1] is 1.25; in assay [2], 1.2; in assay [3], 0.342; in [4], 0.632; in assay [5], -0.347; in assay [6], -0.299. Further, the composite z-score was -0.84 with Lefty1; 0.879 in [8]; 0.197 in [10]; 0.357 in assay [15]; -0.0589 in [16]; -0.0487 with Torsin-1A (Homo sapiens) [17]. The composite z-score with Torsin-1A (Homo sapiens) [18] is 0.796; in assay [19], -0.931. In addition, the z-score in [7] is 0.599; in assay [9], 1.14 (inactive); in assay [11], -0.432 (inactive); in [12], 0.33 (inactive); in assay [13], 0.397 (inactive); in [14] it was 0.695 (inactive).
